# Assay results taken from paper PMC8384837, “Expanding the binding specificity for RNA recognition by a PUF domain”.
# What was measured:
# Assay in all cases: yeast three-hybrid, YBZ-1, SC-Leu-His + 0.5 mM 3-AT, 4 days
# Settings in all cases: tags: N-Gal4 AD-HA kept; label: inside an RPR1-promoter hybrid RNA with tandem MS2 sites; ssRNA
# PUM1 PUF domain R4-DHR = PUM1 PUF domain R4-DHR (Homo sapiens, UniProt Q14671 828-1176, N971D;Q975R)
# How it was run: (§1)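 Pumilio-1 PUF domain libraries, randomized at the three base-contacting residues of each repeat, were co-expressed with matching RNA elements from a centromeric plasmid in strain YBZ-1, which carries a LexA–MS2 coat fusion and a HIS3 reporter. Transformants grew for four days on SC-Leu (input) or on SC-Leu-His + 0.5 mM 3-AT (selection), and the repeat regions were PCR-amplified and Illumina-sequenced. The interaction score is the log change in variant frequency from input to selection. That logarithm is base 2, with a pseudocount of 1 where a variant was absent.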
# PUM1 PUF domain R4-PFQ = PUM1 PUF domain R4-PFQ (Homo sapiens, UniProt Q14671 828-1176, N971P;H972F)
# How it was run: as §1
# PUM1 PUF domain R3-WWR = PUM1 PUF domain R3-WWR (Homo sapiens, UniProt Q14671 828-1176, C935W;R936W;Q939R)
# How it was run: as §1
# PUM1 PUF domain R1-KLS = PUM1 PUF domain R1-KLS (Homo sapiens, UniProt Q14671 828-1176, S863K;R864L;Q867S)
# How it was run: as §1
# PUM1 PUF domain R5-GVR = PUM1 PUF domain R5-GVR (Homo sapiens, UniProt Q14671 828-1176, C1007G;R1008V;Q1011R)
# How it was run: as §1
# PUM1 PUF domain R5-KFV = PUM1 PUF domain R5-KFV (Homo sapiens, UniProt Q14671 828-1176, C1007K;R1008F;Q1011V)
# How it was run: as §1
# PUM1 PUF domain R3-SEE = PUM1 PUF domain R3-SEE (Homo sapiens, UniProt Q14671 828-1176, C935S;R936E;Q939E)
# How it was run: as §1
# PUM1 PUF domain R3-DFL = PUM1 PUF domain R3-DFL (Homo sapiens, UniProt Q14671 828-1176, C935D;R936F;Q939L)
# How it was run: as §1
# PUM1 PUF domain R5-KLH = PUM1 PUF domain R5-KLH (Homo sapiens, UniProt Q14671 828-1176, C1007K;R1008L;Q1011H)
# How it was run: as §1
# PUM1 PUF domain R6-CYT = target: T1, PUM1 PUF domain R6-CYT (Homo sapiens, UniProt Q14671 828-1176, N1043C;Q1047T)
# T1 sequence: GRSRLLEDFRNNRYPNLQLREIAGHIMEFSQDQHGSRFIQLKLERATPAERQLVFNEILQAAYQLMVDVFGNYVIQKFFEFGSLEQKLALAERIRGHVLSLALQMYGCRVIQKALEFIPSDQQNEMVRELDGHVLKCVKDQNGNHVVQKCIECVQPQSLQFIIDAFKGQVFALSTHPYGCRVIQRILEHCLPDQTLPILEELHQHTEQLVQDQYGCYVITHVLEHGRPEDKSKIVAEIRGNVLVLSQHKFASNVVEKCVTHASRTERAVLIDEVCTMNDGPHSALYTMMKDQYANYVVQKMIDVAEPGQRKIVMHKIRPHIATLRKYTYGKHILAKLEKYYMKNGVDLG
# How it was run: as §1
sequence,measurement,setting,value
GGCUAGAACUAGUGGAUCCCCCGGCGCCCGGCGGCUCGAGCCCGGGUAAGUGUAUAUAGUCUGCAUGCCGCCGGGCGCCAUGCCUGCAGGUCGACUCUAGAAAACAUG,binding signal,PUM1 PUF domain R4-DHR,4.76 log2 enrichment (interaction score)
same,binding signal,PUM1 PUF domain R4-PFQ,5.54 log2 enrichment (interaction score)
GGCUAGAACUAGUGGAUCCCCCGGCGCCCGGCGGCUCGAGCCCGGGUAAGUGUAAUUAGUCUGCAUGCCGCCGGGCGCCAUGCCUGCAGGUCGACUCUAGAAAACAUG,binding signal,PUM1 PUF domain R3-WWR,3.35 log2 enrichment (interaction score)
GGCUAGAACUAGUGGAUCCCCCGGCGCCCGGCGGCUCGAGCCCGGGUAAGUGUAAAUCGUCUGCAUGCCGCCGGGCGCCAUGCCUGCAGGUCGACUCUAGAAAACAUG,binding signal,PUM1 PUF domain R1-KLS,3.97 log2 enrichment (interaction score)
GGCUAGAACUAGUGGAUCCCCCGGCGCCCGGCGGCUCGAGCCCGGGUAAGUGUUAAUAGUCUGCAUGCCGCCGGGCGCCAUGCCUGCAGGUCGACUCUAGAAAACAUG,binding signal,PUM1 PUF domain R5-GVR,1.75 log2 enrichment (interaction score)
same,binding signal,PUM1 PUF domain R5-KFV,6.19 log2 enrichment (interaction score)
GGCUAGAACUAGUGGAUCCCCCGGCGCCCGGCGGCUCGAGCCCGGGUAAGUGUACAUAGUCUGCAUGCCGCCGGGCGCCAUGCCUGCAGGUCGACUCUAGAAAACAUG,binding signal,PUM1 PUF domain R4-DHR,6.79 log2 enrichment (interaction score)
GGCUAGAACUAGUGGAUCCCCCGGCGCCCGGCGGCUCGAGCCCGGGUAAGUGUAAGUAGUCUGCAUGCCGCCGGGCGCCAUGCCUGCAGGUCGACUCUAGAAAACAUG,binding signal,PUM1 PUF domain R3-WWR,5.22 log2 enrichment (interaction score)
same,binding signal,PUM1 PUF domain R3-SEE,2.43 log2 enrichment (interaction score)
GGCUAGAACUAGUGGAUCCCCCGGCGCCCGGCGGCUCGAGCCCGGGUAAGUGUAAAUAGUCUGCAUGCCGCCGGGCGCCAUGCCUGCAGGUCGACUCUAGAAAACAUG,binding signal,PUM1 PUF domain R3-DFL,2.6 log2 enrichment (interaction score)
same,binding signal,PUM1 PUF domain R3-WWR,0.59 log2 enrichment (interaction score)
same,binding signal,PUM1 PUF domain R5-KFV,3.95 log2 enrichment (interaction score)
GGCUAGAACUAGUGGAUCCCCCGGCGCCCGGCGGCUCGAGCCCGGGUAAGUGUCAAUAGUCUGCAUGCCGCCGGGCGCCAUGCCUGCAGGUCGACUCUAGAAAACAUG,binding signal,PUM1 PUF domain R5-GVR,5.93 log2 enrichment (interaction score)
same,binding signal,PUM1 PUF domain R5-KLH,2.85 log2 enrichment (interaction score)
same,binding signal,PUM1 PUF domain R5-KFV,5.97 log2 enrichment (interaction score)
GGCUAGAACUAGUGGAUCCCCCGGCGCCCGGCGGCUCGAGCCCGGGUAAGUGAAAAUAGUCUGCAUGCCGCCGGGCGCCAUGCCUGCAGGUCGACUCUAGAAAACAUG,binding signal,PUM1 PUF domain R6-CYT,3.1 log2 enrichment (interaction score)
